For 14 compounds, cell count and fold fluorescence results are on record in PubChem BioAssay.

Several values for one entry are separate records, joined by “and”; a condition that tells them apart may be missing. Identical values can stand only once. Activity calls are given as the source filed them. The rule behind the calls is not given here.

The first assay can be described thus: sensitizers of A549 cells to miR-34 induction, primary screen, imaging, A549 dox-inducible miR-34, nuclei and caspase counts (AID 1347080). Particulars: A549 miR-34 inducible, Hoechst nuclei count, 48 h; measured here: total cells with miR-34 induction; stronger effect = lower value.
For `COCCCOc1ccnc(CS(=O)c2nc3ccccc3[nH]2)c1C` (centres undefined), the cell count was 9170 and 10700. `Cc1ccc(-n2nc(C(C)(C)C)cc2NC(=O)Nc2ccc(OCCN3CCOCC3)c3ccccc23)cc1`: the cell count turned out to be 7750.

On to `COc1ccccc1N1CCN(CCCCNC(=O)c2ccc(-c3ccc(C(C)=O)cc3)cc2)CC1`, for which the cell count was found to be 8920.

Regarding `O=C1CN(/N=C/c2ccc([N+](=O)[O-])o2)C(=O)N1`, the cell count is 8440 and 12500. Turning to `C[C@@H](C1=C(CCN(C)C)Cc2ccccc21)c1ccccn1`, the cell count was 7800.

In the case of `COc1ccc2c(c1)C(=O)N(CCc1ccc(S(=O)(=O)NC(=O)NC3CCCCC3)cc1)C(=O)C2(C)C`, the cell count is 9100 and 8180. Regarding `CCN(CC)CCOc1ccc(Cc2ccccc2)cc1`, the cell count came to 8340. Take `CN/C(=C\[N+](=O)[O-])NCCSCc1ccc(CN(C)C)o1`: the cell count was 10600 and 10300 and 12000. On to `CN1C(=O)CC[C@H]1c1cccnc1`, for which the cell count is 10100 and 7880 and 10300.

On to `Oc1ccc(O)cc1`, for which the cell count is 7800 and 7820.

The same assay, now with this note: A549 miR-34 inducible, Hoechst nuclei count, 48 h; measured here: total cells without miR-34 induction.
For `COCCCOc1ccnc(CS(=O)c2nc3ccccc3[nH]2)c1C` (centres undefined), the cell count was 9840 and 12400.

Turning to `Cc1ccc(-n2nc(C(C)(C)C)cc2NC(=O)Nc2ccc(OCCN3CCOCC3)c3ccccc23)cc1`, the cell count stood at 8380.

As for `COc1ccccc1N1CCN(CCCCNC(=O)c2ccc(-c3ccc(C(C)=O)cc3)cc2)CC1`, the cell count is 9600. On to `O=C1CN(/N=C/c2ccc([N+](=O)[O-])o2)C(=O)N1`, for which the cell count was 9100 and 13100. As to `C[C@@H](C1=C(CCN(C)C)Cc2ccccc21)c1ccccn1`, the cell count was found to be 8520. The same measure, in the same setting: the figure for `COc1ccc2c(c1)C(=O)N(CCc1ccc(S(=O)(=O)NC(=O)NC3CCCCC3)cc1)C(=O)C2(C)C` is 9360 and 9160. On the same count and under the same terms, the figure for `CCN(CC)CCOc1ccc(Cc2ccccc2)cc1` is 8600; for `CN/C(=C\[N+](=O)[O-])NCCSCc1ccc(CN(C)C)o1` it is 11300 and 10400 and 13000. As for `CN1C(=O)CC[C@H]1c1cccnc1`, the cell count is 10100 and 8480 and 11900.

For `Oc1ccc(O)cc1`, the cell count was 8040 and 8490.

A further assay can be described thus: inhibitors of Cryptococcus chitosan production, flow cytometry, Cibacron Brilliant Red staining (AID 1347148).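 Note: compound exposure lasted three days at 37 degrees C.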 Particulars: Cryptococcus neoformans chitosan, stronger effect = lower value; at 10 µM unless noted. A general note: In flow cytometry, cells or beads pass a laser one at a time.
`N=c1nc(N2CCCCC2)cc(N)n1O`: the fold fluorescence was 4.24 [at 238.9 µM] (inactive). Same read-out and setting: the figure for `CN(C)C(=O)C(CCN1CCC(O)(c2ccc(Cl)cc2)CC1)(c1ccccc1)c1ccccc1` is 10.1 [at 104.8 µM] (inactive); for `CN1CCN(C2=Nc3cc(Cl)ccc3Nc3ccccc32)CC1` it is 11 [at 153 µM] (inactive).

With `COC(=O)C1=C(C)NC(C)=C(C(=O)OC)C1c1ccccc1[N+](=O)[O-]`, the fold fluorescence is 3.72 [at 144.4 µM] (inactive).
